Compound activity as filed in PubChem.
TTR transcr act: TTR transcription activation, primary screen. SH-SY5Y TTR promoter Gaussia luciferase, luminescence; 100% = recombinant luciferase protein wells. activation, % at 16.7 µM. 92,000 compounds, 1.3% hits;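 active means activation above the mean of all tested compounds plus 3 SD, cut at about 9.5% in these data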;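 further: cells exposed to compounds for one day before reading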
HuH7 TTR inh: HuH7 TTR transcription inhibition, counter-screen; shares compounds with TTR transcr act; HuH7 TTR promoter-Gaussia luciferase reporter, luminescence; inhibition, % at 16.7 µM; 1,100 compounds, 4% hits; AID 1117279;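 active means average inhibition above the solvent-only control wells' mean plus 3 SD, cut at about 15% in these data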;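 further: inhibitors lower well luminescence so higher value means more inhibition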
TTR up confirm: confirmation of human transthyretin transcription activators; shares compounds with TTR transcr act; SHSY5Y TTR promoter Gaussia luciferase, luminescence; 100% = purified Lucia enzyme wells, no cells; activation, % at 16.7 µM; 1,100 tested, under 10 active;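 active means mean activation above a set limit taken from the earlier primary screen, cut at about 11% in these data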
Of the large screens only hits and unclear results are named; the others gave an inactive call (follow-up assays come after a bar, where shown). The sample as a whole holds a higher share of hits than the screen did.

O=C(Nc1ccc2ccccc2c1)C1CC2CCC1C2 (stereo not given)	none
COC(=O)[C@]12C[C@H](CC(=O)NCc3ccc(OC)c(OC)c3)C(=O)N(Cc3ccco3)C1=C[C@H](C1CCCC1)O[C@@H]2C	none
C[C@@H]1CCCN1c1cccc2c1S(=O)(=O)N1CC[C@@H](C1)O2	none
CC(C)C[C@H]1CNC(=O)C(=O)N1C[C@H](C)NC(=O)Cc1ccccc1	TTR transcr act 15 | HuH7 TTR inh inactive | TTR up confirm inactive
Cc1csc(NC(=O)CSc2nnc(-c3ccc(Cl)cc3)n2N)n1	TTR transcr act 44.4 | HuH7 TTR inh inactive | TTR up confirm inactive
COc1ccc(-n2c(=S)[nH]c(=O)c3cccnc32)cc1	none
O=C(NCCCCNC(=O)c1cccs1)c1cccs1	none
CCOC(=O)N1CCN(c2cc(=O)n(-c3ccccc3C)c(=O)[nH]2)CC1	none
CCN(C(=O)CSc1ccc2ccccc2c1)C1CCS(=O)(=O)C1 (stereo not given)	none
CSc1ccc(S(=O)(=O)N2CCC(C(=O)NC3CC3)CC2)cc1	TTR transcr act 17.8 | HuH7 TTR inh inactive | TTR up confirm inactive
COc1ccc(C(=O)C2CCCN(C(=O)c3c4c(nn3C)CCCC4)C2)cc1F (stereo not given)	none
CC1CN(c2ccnc3cc(Cl)ccc23)CCN1C(=O)c1ccc(Cl)cc1 (stereo not given)	none
COC(=O)[C@]12C[C@H](CC(=O)NCc3ccccc3)C(=O)N(Cc3ccc(Cl)cc3Cl)C1=C[C@H](C(C)C)O[C@@H]2C1CC1	none
CCOC(=O)[C@]12CCCC=C1N(Cc1ccc(OC)cc1)C(=O)[C@@H]2CC(=O)N1CCCCC1	none
Cn1nc2c(c1C(=O)N1CCCC(C(=O)c3cc(F)ccc3F)C1)CCCC2 (stereo not given)	TTR transcr act 12 | HuH7 TTR inh inactive | TTR up confirm inactive
O=C(NNc1ccccc1F)c1ccccc1	none
COc1ccc(/C(N)=N/OC(=O)COc2ccccc2Cl)cc1	none
O=C(Nc1ccc(F)cc1)Nc1c(-c2ccc(C(F)(F)F)cc2)nc2ncccn12	none
O=C(CN1C(=O)c2ccccc2S1(=O)=O)NCc1ccccc1	none
Cc1ccc(CN(C)C(=O)c2cccc(S(=O)(=O)N3CCN(Cc4ccccc4)CC3)c2)o1	none
CC(=O)Nc1cccc(-c2ccnc3c2CC(C(=O)Nc2cccc(NS(C)(=O)=O)c2)O3)c1 (stereo not given)	TTR transcr act 17 | HuH7 TTR inh inactive | TTR up confirm inactive
COc1ccc(C2Nc3ccccc3C(=O)N2Cc2cccnc2)cc1COc1c(C)cccc1C (stereo not given)	none
O=C(NCC(c1ccccc1)c1ccccc1)[C@H](Cc1ccccc1)NC1(C(=O)NC2CCCCC2)CCCC1	none
CCOC(=O)c1c(-c2ccc(F)cc2)csc1NC(=O)CCN1CCOCC1	none
O=C(CNC(=O)c1ccco1)OCc1ccccc1Cl	TTR transcr act 10.7 | HuH7 TTR inh inactive | TTR up confirm inactive
O=C1CC(c2ccc3ccccc3c2)N=C2N(Cc3ccc4c(c3)OCO4)C/C(=C/c3ccccc3)N12 (stereo not given)	none
CCCCCC(=O)NC1CCCCN(Cc2ccccc2C)C1=O (stereo not given)	none
CCOc1ccc(C(=O)N[C@H](C(=O)Nc2ccccc2OC)C(C)C)cc1	none
Cc1cc(C)c(OCCNCc2ccccc2)c(C)c1	TTR transcr act 12.5 | HuH7 TTR inh inactive | TTR up confirm inactive
COCCNC(=O)CN(CC1CCCO1)C(=O)CCC(=O)Nc1ccccn1 (stereo not given)	TTR transcr act 16.2 | HuH7 TTR inh inactive | TTR up confirm inactive
Cc1ccc(NC(=S)Nc2cc(C)on2)cc1	none
CCn1c(=O)c([N+](=O)[O-])c(NCCc2ccc(OC)c(OC)c2)c2ccccc21	none
Cc1ccc(CSCCNC(=O)CN2C(=O)c3ccccc3S2(=O)=O)cc1	TTR transcr act 9.9 | HuH7 TTR inh inactive | TTR up confirm inactive
N#C/C(=C\c1ccc[nH]1)C(=O)NCC1CCCO1 (stereo not given)	TTR transcr act 11 | HuH7 TTR inh inactive | TTR up confirm inactive
COc1ccc(N=Cc2[nH]c3ccccc3c2O)cc1	TTR transcr act 13.8 | HuH7 TTR inh inactive | TTR up confirm inactive
Cc1cccc(C)c1NC(=O)CN(C)C(=O)c1cccc(S(=O)(=O)N2CCN(c3ccccc3)CC2)c1	none
COc1ccc(Cn2cc(Cn3c4ccccc4c(=O)n3C(C)C)nn2)cc1	TTR transcr act 15.5 | HuH7 TTR inh inactive | TTR up confirm inactive
FC(F)(F)c1cccc(Cn2ccc3ccc(-c4ccc5ccn(Cc6cccc(C(F)(F)F)c6)c5c4)cc32)c1	none
CCn1c(Cc2ccccc2)n[nH]c1=S	none
C[C@H]1CCCN1c1ccc2c(c1)O[C@H]1CCN(C1)S2(=O)=O	none
Cc1ccc(S(=O)(=O)N2c3ccc(F)cc3C[C@H]2CSc2ccccc2)cc1	none
Cn1nnnc1SC1CC(=O)N(c2ccccc2)C1=O (stereo not given)	none
COC(=O)[C@H](C)NC(=O)[C@@H]1CC=C[C@@H]2CCN(CCc3ccccc3)C(=O)[C@@H]21	none
COC(=O)[C@]12C[C@H](CC(=O)NCc3cccc(C(F)(F)F)c3)C(=O)N(Cc3ccco3)C1=C[C@H](C1CCCC1)O[C@@H]2C	none
O=c1[nH]n(CCO)c(=O)c2cccnc12	none
COC(=O)[C@]12C[C@H](CC(=O)NCc3cccc4ccccc34)C(=O)N(Cc3cccc4ccccc34)C1=C[C@H](C1CCCC1)O[C@@H]2C	none
CN=C1S/C(=C/c2cc(C)n(-c3ccc(Cl)cc3F)c2C)C(=O)N1C	none
Cc1nc(SCCC(C)C)c([N+](=O)[O-])[nH]1	none
COC(=O)[C@]12C[C@H](CC(=O)NCCCCc3ccccc3)C(=O)N(Cc3cccc4ccccc34)C1=C[C@H](C(C)(C)C)O[C@@H]2C	none
Cc1cc([N+](=O)[O-])nn1CCCC(=O)NCc1ccccc1	none
Cc1ccc(OCC(O)CN2CCN(c3ccccn3)CC2)c(C)c1 (stereo not given)	none
CCCC[C@H](C(=O)N(C)c1ccccc1)[C@@H](O)c1ccc2ccccc2c1	none
COCCNC(=O)C(c1ccc(F)cc1)N(CC1CCCO1)C(=O)CCC(=O)Nc1ccccn1 (stereo not given)	none
Cc1cc(Cl)cc(C)c1OCCNCc1ccccc1	none
COC(=O)c1ccc[n+](CC(=O)Nc2ccc(OC(F)F)cc2)c1	none
COc1ccccc1NCc1nc2ccccc2n1C	none
C=CCN1[C@H](C)COc2cccc(N3CCSCC3)c2S1(=O)=O	none
FC(F)(F)Oc1ccc(Cn2ccc3ccc(-c4ccc5ccn(Cc6ccc(OC(F)(F)F)cc6)c5c4)cc32)cc1	none
CC(=O)c1ccc(N2C(=NC(=O)COc3ccccc3)SC3CS(=O)(=O)CC32)cc1 (stereo not given)	TTR transcr act 10 | HuH7 TTR inh inactive | TTR up confirm inactive
CC(=O)Nc1sc2c(c1-c1cc3ccccc3o1)CCNC2	none
COC(=O)[C@]12C[C@H](CC(=O)N3CCN(C(=O)c4ccco4)CC3)C(=O)N(Cc3cccc4ccccc34)C1=C[C@H](C(C)C)O[C@@H]2C1CC1	none
COC(=O)[C@]12C[C@H](CC(=O)NCC3CCCCC3)C(=O)N(Cc3ccc(Cl)cc3Cl)C1=C[C@H](C1CCCC1)O[C@@H]2C	none
O=C(Nc1ccccc1Cl)O[C@@H]1CC[C@@]23CCCN2C(=O)CCC[C@H]3C1	none
S=C(Nc1ccc(Cl)c(Cl)c1)Nc1nnc(-c2ccncc2)s1	none
